Compound activity from PubChem.
CYP2C19 activ – increases human CYP2C19 enzyme activity; recombinant CYP2C19, luciferin-H EGE luminescence; active compounds read high; 0 = fully inhibited enzyme, 1 = untreated enzyme; activation factor at 5 µM; 96,000 tested, under 10 active; AID 1025;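 active = activation factor of at least 2 at 5 µM in the primary screen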;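 note: 0 = wells with 2.5 mM tranylcypromine and 1 = vehicle-only wells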
Target sequence (P33261 whole entry, looked up): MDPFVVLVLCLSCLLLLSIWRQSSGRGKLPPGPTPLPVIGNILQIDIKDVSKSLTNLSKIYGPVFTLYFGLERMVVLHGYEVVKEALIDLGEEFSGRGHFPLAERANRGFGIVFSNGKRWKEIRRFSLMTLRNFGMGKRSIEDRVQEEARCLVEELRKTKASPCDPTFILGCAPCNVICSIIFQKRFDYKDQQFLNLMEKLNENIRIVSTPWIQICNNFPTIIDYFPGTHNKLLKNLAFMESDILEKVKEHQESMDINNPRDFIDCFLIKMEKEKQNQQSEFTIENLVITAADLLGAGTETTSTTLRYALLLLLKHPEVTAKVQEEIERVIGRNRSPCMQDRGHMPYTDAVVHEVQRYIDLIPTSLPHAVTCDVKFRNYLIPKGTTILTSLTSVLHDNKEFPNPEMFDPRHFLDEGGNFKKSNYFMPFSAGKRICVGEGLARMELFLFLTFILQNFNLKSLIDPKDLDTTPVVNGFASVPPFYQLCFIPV
Measles CPE – protection of cells from measles virus; Measles virus-infected cells, CPE protection, absorbance; protection (pct of control), % at 4 µM; 140,000 compounds, 1.5% hits; AID 841; in the data active = protection mostly above about 24%, no sharp cut-off; inactive = mostly below about 26%
CYP2C9 inhib – inhibitors of human CYP2C9; AID 777; CYP2C9 Supersomes, luciferin-H conversion, luminescence; inhibition, % at 5 µM; P11712; 96,000 compounds, 20% hits;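 active = blocking of liver enzyme CYP2C9 beyond about 50% at 5 µM, limit read from the data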
CYP2C19 inh – inhibitors of human CYP2C19; CYP2C19 Supersomes, luciferin-H EGE luminescence, 30 min; 96,000 compounds, 21% hits; P33261; AID 778; inhibition, % at 5 µM;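 active = CYP2C19 inhibition above a set limit at 5 µM in the primary screen, cut at about 50% in these data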;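 note: plate controls were negative control wells for no effect and 2.5 mM tranylcypromine positive control for full effect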
CYP2C9 activ – activators of human CYP2C9. P11712. recombinant CYP2C9, luciferin-H conversion, luminescence; active compounds read high; factor 1 = untreated enzyme, 0 = blocked. activation factor at 5 µM. 96,000 compounds, 1.4% hits;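 active = activation factor of 2 or more for CYP2C9 at a 5 µM dose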;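 note: 0 = sulfaphenazole-blocked wells and 1 = vehicle-only wells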
* hit, by the source's call; nt = no result given. Rows were chosen to be rich in hits. Some 22% of all compounds tested hit in one or more screens of this group.

SMILES	CYP2C19 activ	Measles CPE	CYP2C9 inhib	CYP2C19 inh	CYP2C9 activ
O=S(=O)(Nc1ccc2c(c1)OCO2)c1cccs1	0.1	38	66*	91*	0.3
CCCC(CCC)n1[nH]c(=O)c2c(C)cc(C)nc21	1	7	-5	-2	1.1
CCc1nc2ccccc2n1CC(O)COc1ccc(NC(C)=O)cc1 (stereo not drawn)	nt	26	nt	nt	nt
COCn1c(-c2ccc(OC)cc2)nc2ccccc21	nt	6	nt	nt	nt
CCOC(=O)c1c(N)c(C#N)c2n1CCCCC2	0.1	25	34	95*	0.7
Cc1c(Br)c([N+](=O)[O-])nn1C(C)C(=O)N1CCCc2ccccc21 (stereo not drawn)	0.4	16	41	58*	0.6
CCOC(=O)c1c(-c2ccccc2)csc1/N=C/C1C(=O)CCCC1=O	nt	53*	nt	nt	nt
O=C(O)Cn1c(=O)cnc2ccccc21	1.2	2	10	-21	0.9
Cc1cc(Cl)ccc1OCCCC(=O)N1CCN(C(=O)c2ccco2)CC1	0.4	7	27	65*	0.7
COC(=O)c1cc(NC(=O)C2COc3ccccc3O2)ccc1Cl (stereo not drawn)	0.1	4	72*	95*	0.3
O=C(NCN1C(=O)C2C3C=CC(C3)C2C1=O)Nc1nncs1 (stereo not drawn)	nt	18	nt	nt	nt
CCOC(=O)C1=C(C)NC(=O)NC1c1c(OCC(=O)N2CCCCC2)ccc2ccccc12 (stereo not drawn)	0.2	5	83*	76*	0.2
C/C(=N\OCC(=O)N/N=C/c1ccccc1)c1cccs1	0.2	9	41	82*	0.6
Cc1ccc(CNc2oc(-c3cccs3)nc2C#N)cc1	0.9	5	78*	15	0.2
CCC1(CC)C(=O)C(C)(C)C(=O)OC1c1cccs1 (stereo not drawn)	0	40	44	96*	0.6
CC(C)(C)C(=O)CSc1nnc(-c2cccs2)n1CC1CCCO1 (stereo not drawn)	0.4	24	0	56*	1
COc1cccc(CNCc2ccccn2)c1OC	0.3	8	20	74*	0.8
CCNC(=S)N/N=C/c1ccc(-c2ccccc2)o1	nt	2	nt	nt	nt
COc1ccc(NC(=O)CC2C(=O)N(c3ccc(Cl)cc3)C(=S)N2CCc2ccccn2)cc1 (stereo not drawn)	nt	7	nt	nt	nt
Cn1nnnc1SCC(=O)NC(C)(C)C	0.9	3	3	7	1
CCOC(=O)C1=C(N)OC2=C(C(=O)CCC2)C1c1ccc(C)s1 (stereo not drawn)	0.5	24	16	53*	0.8
Cc1cc(=O)[nH]c(SCC(=O)N2CCN(C(c3ccccc3)c3ccccc3)CC2)n1	0.8	11	19	18	0.8
NC(=O)CSc1oc(-c2ccc(F)cc2)nc1S(=O)(=O)c1ccccc1	0.1	7	38	85*	0.6
O=C(NC1CCCC1)C(c1cccs1)N(C(=O)c1ccco1)c1ccc2c(c1)OCCO2 (stereo not drawn)	0.2	5	78*	80*	0.2
Cc1noc(C)c1S(=O)(=O)N(CC(=O)N1CCCC1)c1ccc(C(C)C)cc1	0.6	13	22	40	0.8
SMILES	CYP2C19 activ	Measles CPE	CYP2C9 inhib	CYP2C19 inh	CYP2C9 activ
CCC(=O)N1CCCn2c1nc1ccccc12	nt	17	nt	nt	nt
C=C1c2cc(C)ccc2NC(=O)N1c1ccc(C)cc1	0.4	6	4	56*	1
COc1ccc(NS(=O)(=O)c2cc(C)ccc2C)cc1	0.2	11	72*	82*	0.3
Cn1nc(N)c2c(-c3ccc(Cl)cc3)c(C#N)c(N)nc21	nt	4	nt	nt	nt
COc1cc(-c2nnc3sc(-c4ccco4)nn23)cc(OC)c1OC	0.6	18	65*	36	0.4
Cc1nn(Cc2c(F)cccc2Cl)c(C)c1NC(=O)C1CC1	nt	6	nt	nt	nt
C=CCOc1c(Cl)cc(CNc2ccc(C)c(Cl)c2)cc1OC	0.6	4	57*	38	0.4
CC(c1ccccc1)C1C(C#N)=C(N)SC(N)=C1C#N (stereo not drawn)	0.1	5	-1	93*	1
CCc1nc(NCc2cccnc2)c2oc3ccccc3c2n1	0.1	13	58*	92*	0.4
Cc1nc(C#N)c(N/N=C/c2cccc(Cl)c2)o1	nt	4	nt	nt	nt
COc1ccc(CCNC(=O)CSc2nnc(Cc3csc(N)n3)n2C)cc1OC	1.1	16	51*	-13	0.5
CCOC(=O)C(NC(=O)c1cccc(Cl)c1)(Nc1nnc(C)s1)C(F)(F)F (stereo not drawn)	nt	4	nt	nt	nt
COc1ccc(NC(=O)C2CCCCN2S(=O)(=O)c2ccc(F)cc2)c(OC)c1 (stereo not drawn)	0.6	5	26	43	0.7
CCn1c(-c2ccc(OC)c(OC)c2)n[nH]c1=S	1	35	8	4	0.9
CCOC(=O)c1c(C)[nH]c(C(=O)CN2C(=O)NC(CC)(c3ccccc3)C2=O)c1C (stereo not drawn)	0.4	4	67*	64*	0.3
CC(NS(=O)(=O)c1ccccc1)C1COc2ccccc2O1 (stereo not drawn)	0.5	1	11	54*	0.9
CCC(C)NC(=O)CSc1nc2n[nH]c(C)c2c(=N)n1-c1ccc(OC)cc1 (stereo not drawn)	0.9	19	-4	5	1
Fc1ccccc1-c1nc(NCCCN2CCOCC2)c2ccccc2n1	nt	5	nt	nt	nt
O=C1CN=CN=CN1c1ccc(Cl)cc1Cl	nt	45*	nt	nt	nt
Cc1c(Cl)cccc1NC(=O)CCN1CCCCC1	1.2	20	-14	-19	1.1
Cc1noc(C)c1S(=O)(=O)N(CC(=O)Nc1ccc2c(c1)OCO2)c1ccc(C(C)C)cc1	1.2	4	-18	-22	1.2
CCOC(=O)Cc1ccc(NS(=O)(=O)c2ccc(SC)cc2)cc1	0.7	14	71*	32	0.3
COc1ccc(-c2noc(CCC(=O)Nc3cc(Cl)c(OC)cc3OC)n2)cc1	0.2	10	54*	82*	0.5
Cc1ccc(Nc2nc(N)nc(CN3CCN(C(=O)c4ccco4)CC3)n2)cc1Cl	0.2	18	85*	78*	0.2
COCCn1c(SCC(=O)N(C(C)C)C(C)C)nnc1-c1cc2ccccc2cc1O	0.8	3	21	16	0.8
SMILES	CYP2C19 activ	Measles CPE	CYP2C9 inhib	CYP2C19 inh	CYP2C9 activ
CCCCN=C(C)c1c(O)c2ccccc2oc1=O	0.2	8	56*	85*	0.4
COc1ccc2cc(CN(CCc3ccccc3)Cc3nnnn3Cc3ccco3)c(=O)[nH]c2c1	0	2	100*	96*	0
COc1ccccc1-c1nnc(SCC(=O)NC2CCS(=O)(=O)C2)n1CCc1ccccc1 (stereo not drawn)	nt	59*	nt	nt	nt
CCN(CC)S(=O)(=O)c1cccc(NC(=O)COC(=O)c2ccc(Br)o2)c1	0.6	8	65*	42	0.3
O=C(CSc1nc2ccccc2[nH]1)NCCCn1ccnc1	0.1	5	95*	92*	0.1
O=C(CSc1nnc2ccccn12)Nc1ccccc1C(=O)NC1CC1	1.1	6	3	-5	1
COc1ccc(OCC(=O)c2c(O)c3ccccc3oc2=O)cc1	1.1	27	78*	-11	0.2
